# Assay results: ChEMBL document CHEMBL1201862, “PubChem BioAssay data set” (2004)
# Screen size: about 44,000 sequences; about 3,500 (8%) were called active. Rule as the data show it: active = GI50 up to about 1.1 µM and inactive = higher. These entries were drawn from the full list. Potency and affinity values are given separately.
# Test system: PC-3
row,Substance,GI50 [µM]
1,"[Bis(aminomethyl)pentamethylenesilane]tetrachloropaltinum(IV), CHEMBL2146204",1.83
2,"[Bis(aminomethyl)dimethylsilane]tetrachloroplatinum(IV), CHEMBL2146190",22.9
3,"[Bis(aminomethyl)tetramethylenesilane]tetrachloropaltinum(IV), CHEMBL2146189",8.36
4,"CISPLATIN, CHEMBL11359",5.01
5,"[Bis(aminomethyl)tetramethylenesilane]dichloropaltinum(II), CHEMBL2146205",7.19
6,"[Bis(aminomethyl)pentamethylenesilane]dichloropaltinum(II), CHEMBL2146202",1.64
